Assay results reported in the supplement of paper PMC12645437, “Orthogonal IMiD-Degron Pairs Induce Selective Protein Degradation in Cells” (ACS Chemical Biology, 2025).
Whole data set: some 8,300 sequences, median “log2 fold change of degron read counts, EGFP-low vs EGFP+ sorted cells (limma voom), compound-induced degradation” near -1.1, cut for the highest 2% near 3.2. Only a selection was taken, and the highest values are over-represented in it overall.

T1: CRBN, Q96SW2
T1 chain: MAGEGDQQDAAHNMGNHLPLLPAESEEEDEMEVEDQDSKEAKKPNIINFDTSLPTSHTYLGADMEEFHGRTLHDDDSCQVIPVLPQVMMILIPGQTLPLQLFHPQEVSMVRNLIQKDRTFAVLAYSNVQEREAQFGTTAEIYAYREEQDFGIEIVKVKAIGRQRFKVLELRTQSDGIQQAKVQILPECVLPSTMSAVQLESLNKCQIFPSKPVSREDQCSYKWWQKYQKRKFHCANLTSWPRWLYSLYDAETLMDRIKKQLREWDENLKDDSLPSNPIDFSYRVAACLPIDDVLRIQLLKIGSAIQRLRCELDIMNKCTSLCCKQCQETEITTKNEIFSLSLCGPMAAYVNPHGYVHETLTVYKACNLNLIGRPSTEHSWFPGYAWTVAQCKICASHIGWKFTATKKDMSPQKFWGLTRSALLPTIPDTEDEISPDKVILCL


Biological target: T1, CRBN, Q96SW2
Test: log2 fold change of degron read counts, EGFP-low vs EGFP+ sorted cells (limma voom), compound-induced degradation; higher = more compound-induced degradation of the degron-EGFP fusion; degrons are variants of IKZF1/3 zinc finger 2; compound dose not given here
Details: Jurkat, 18 h
[1] = compound: compound 19 (5-tert-butyl-thalidomide)
[2] = compound: compound 22 (5-morpholino-thalidomide)
[3] = compound: compound 33 (diphenyl IMiD analogue)
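Also: pooled lentiviral library of zinc finger degron-EGFP fusions in mCherry-positive Jurkat cells, FACS-sorted after compound exposure, with degron abundance counted by next-generation sequencing.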

Sequence	log2 fold change of degron read counts [1]	log2 fold change of degron read counts [2]	log2 fold change of degron read counts [3]	log2 fold change of degron read counts (compound: thalidomide)
FACNQCGHQFTQKGNLLRHIKL [46F_47A_49N_50Q_52G_53H_54Q_55F_67L_, Q9UKT9]	-2.48	-3.06	-3.27	-2.92
FRCNVCGAQFTQKGNLLRHIKL [46F_47R_49N_50V_52G_53A_54Q_55F_67L_, Q9UKT9]	-1.54	-1.19	-0.656	-0.561
FNCPICGHYFTQKGNLLRHIKL [46F_47N_49P_50I_52G_53H_54Y_55F_67L_, Q9UKT9]	-1.6	-1.7	-1.47	-1.44
FFCSVCGHKFTQKGNLLRHIKL [46F_47F_49S_50V_52G_53H_54K_55F_67L_, Q9UKT9]	-1.05	-2.36	-2.5	-2.6
FCCSVCGHVFTQKGNLLRHIKL [46F_47C_49S_50V_52G_53H_54V_55F_67L_, Q9UKT9]	-1.81	-2.39	-2.47	-2.11
FGCPICGASFTQKGNLLRHIKL [46F_47G_49P_50I_52G_53A_54S_55F_67L_, Q9UKT9]	3.27	2.28	2.49	1.31
FTCPICGASFTQKGNLLRHIKL [46F_47T_49P_50I_52G_53A_54S_55F_67L_, Q9UKT9]	2.17	3.02	2.88	3.23
FFCPICGASFTQKGNLLRHIKL [46F_47F_49P_50I_52G_53A_54S_55F_67L_, Q9UKT9]	3.26	3.18	2.18	1.74
FFCNICGASFTQKGNLLRHIKL [46F_47F_49N_50I_52G_53A_54S_55F_67L_, Q9UKT9]	2.16	2.55	1.2	-0.157
FHCPICGASFTQKGNLLRHIKL [46F_47H_49P_50I_52G_53A_54S_55F_67L_, Q9UKT9]	2.77	2.54	2.08	0.926
FICDICGARFTQKGNLLRHIKL [46F_47I_49D_50I_52G_53A_54R_55F_67L_, Q9UKT9]	-0.557	1.75	0.63	1.41
FGCNVCGAWFTQKGNLLRHIKL [46F_47G_49N_50V_52G_53A_54W_55F_67L_, Q9UKT9]	-1.56	-2	-0.753	-1.74
FFCDICGAYFTQKGNLLRHIKL [46F_47F_49D_50I_52G_53A_54Y_55F_67L_, Q9UKT9]	2.55	1.36	-0.119	-1.9
FSCPICGAGFTQKGNLLRHIKL [46F_47S_49P_50I_52G_53A_54G_55F_67L_, Q9UKT9]	2.83	1.27	1.76	0.755
FYCPICGAGFTQKGNLLRHIKL [46F_47Y_49P_50I_52G_53A_54G_55F_67L_, Q9UKT9]	2.99	2.02	2.1	-0.123
FRCPICGAGFTQKGNLLRHIKL [46F_47R_49P_50I_52G_53A_54G_55F_67L_, Q9UKT9]	2.23	1.8	2.28	1.55
FACPICGAGFTQKGNLLRHIKL [46F_47A_49P_50I_52G_53A_54G_55F_67L_, Q9UKT9]	3.61	1.67	0.663	0.803
FVCPICGAGFTQKGNLLRHIKL [46F_47V_49P_50I_52G_53A_54G_55F_67L_, Q9UKT9]	1.09	3.08	2.04	2.98
FQCPICGAGFTQKGNLLRHIKL [46F_47Q_49P_50I_52G_53A_54G_55F_67L_, Q9UKT9]	2.39	2.05	1.77	3.69
FWCPICGAGFTQKGNLLRHIKL [46F_47W_49P_50I_52G_53A_54G_55F_67L_, Q9UKT9]	3.3	2.73	1.87	0.518
FGCPICGAGFTQKGNLLRHIKL [46F_47G_49P_50I_52G_53A_54G_55F_67L_, Q9UKT9]	3.28	1.32	2.32	0.446
FKCPICGAGFTQKGNLLRHIKL [46F_47K_49P_50I_52G_53A_54G_55F_67L_, Q9UKT9]	2.08	-0.359	-0.702	0.6
FLCPICGAGFTQKGNLLRHIKL [46F_47L_49P_50I_52G_53A_54G_55F_67L_, Q9UKT9]	1.86	0.187	1.6	1.01
FTCPICGAGFTQKGNLLRHIKL [46F_47T_49P_50I_52G_53A_54G_55F_67L_, Q9UKT9]	1.55	2.19	2.35	2.4
FDCPICGAGFTQKGNLLRHIKL [46F_47D_49P_50I_52G_53A_54G_55F_67L_, Q9UKT9]	2.33	-0.146	0.564	1.11
FECDQCGAYFTQKGNLLRHIKL [46F_47E_49D_50Q_52G_53A_54Y_55F_67L_, Q9UKT9]	-2.99	-3.59	-2.13	-2.26
FGCDQCGATFTQKGNLLRHIKL [46F_47G_49D_50Q_52G_53A_54T_55F_67L_, Q9UKT9]	-1.78	-2.27	-1.3	-2.71
FWCEICGAFFTQKGNLLRHIKL [46F_47W_49E_50I_52G_53A_54F_55F_67L_, Q9UKT9]	3.03	3.13	2.12	-0.452
